Assay results from PubChem BioAssay (NCATS).
Inconclusive results are not listed. A call without a number means that no potency is given here. Calls of active or inactive are those of the source. Unless noted, calls come from the whole dose curve; as a rule, active = well fitted curve in the direction sought with a large enough effect; inconclusive = small, poorly fitted or top-dose-only effect, or another doubt; inactive = no such curve, though single readings can be large; an effect the other way counts as inactive or inconclusive. Bridge positions count the residues as written; N and C are the ends. Square brackets hold non-standard residues; d marks the D form. Peptide text beside a SMILES is read from it. hArg = N=C(N)NCCCC[C@H](N)C(=O)O; Mpa = O=C(O)CCS

What was measured:
[1] = target: ATP-dependent 6-phosphofructokinase (Trypanosoma brucei brucei) (UniProt O15648); test: qHTS Assay to Find Inhibitors of T. brucei phosphofructokinase: hit validation (AID 492961); note: series mostly up to about 51 µM
In short: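 Luminescence from ADP-Glo reports ADP generated as T. brucei PFK (1.25 nM) phosphorylates 0.5 mM fructose-6-phosphate using 0.1 mM ATP. Reactions ran 45 min at room temperature, pH 8.0.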

[2] = Validation screen for small molecules that induce genotoxicity in human embryonic kidney (HEK293T) cells expressing luciferase-tagged ELG1 (AID 493106)
In short: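 HEK293T cells expressing luciferase-tagged ELG1 were exposed to compound or DMSO vehicle for 16 hr at 37 °C, 5% CO2. Genotoxic stress raises ELG1 levels, so increased luciferase signal after ONE-Glo addition and 30 min at room temperature marks hits.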

[3] = target: ATPase family AAA domain-containing protein 5 (Homo sapiens) (UniProt Q96QE3); test: Validation screen for small molecules that inhibit ELG1-dependent DNA repair in human embryonic kidney (HEK293T) cells expressing luciferase-tagged ELG1 (AID 493107);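 note: cells co-treated with the DNA-damaging agent 5-fluorouridine alongside compound; series mostly up to about 46 µM; inhibitors lower the ELG1-luciferase luminescence signal; nearly all actives have a fitted effect of over 70% in size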
In short: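 HEK293T cells expressing luciferase-tagged ELG1 were co-treated with 5-fluorouridine and compound or DMSO for 16 hr at 37 °C, 5% CO2. Luciferase activity was then read with ONE-Glo after 30 min at room temperature; suppressed signal indicates blocked ELG1 function.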

[4] = Nrf2 qHTS screen for inhibitors: Validation (AID 493153; active = well fitted inhibition curve with a large enough effect in the main read-out, with a control signal flat, not every such curve was filed as active); conditions: viability change: measured here: cytotoxicity max response
In short: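 A549 cells carrying an ARE-driven firefly luciferase reporter, in 5% FBS OPTI-MEM, were treated with compounds in concentration-response for 18-24 h at 37°C. Viability was read by CellTiter-Fluor fluorescence, then Nrf2 activity by luciferase luminescence.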

[5] = qHTS for Inhibitors of Cell Surface uPA Generation: Validation Assay (AID 493164);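 note: RAW 264.7 macrophage cells exposed to compound for 18 h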
In short: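 RAW 264.7, 4000 cells/well, o/n plating; cpd 7-pt 1:5 dilution 2.45 nM–38.3 uM final; 18 h, 37 C/5% CO2; ATP-Lite, 5 s luminescence exposure.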

[6] = target: Galactokinase (Homo sapiens) (UniProt P51570); test: qHTS Validation Assay for Inhibitors of Human Galactokinase (GALK) (AID 493189)
In short: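 GALK (5 nM) with 35 uM ATP and 100 uM galactose in HEPES pH8.0, MgCl2, NaCl, DTT, BSA; 1 h at room temperature. Residual ATP read by Kinase-Glo Plus luminescence after 10 min.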

[7] = Validation screen for small molecules that induce DNA re-replication in SW480 colon adenocarcinoma cells (AID 504364)
In short: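 SW480 cells seeded at 250 per well were exposed to compound or DMSO for 48 hr at 37 C, 5% CO2, then stained with Hoechst for 40 min. DNA content per nucleus was imaged (405 nm ex, 500-530 nm em).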

[8] = target: Peptidyl-prolyl cis-trans isomerase NIMA-interacting 1 (Homo sapiens) (UniProt Q13526); test: qHTS Validation Assay to Find Inhibitors of Pin1 (AID 504536; active = well fitted inhibition curve with a large enough effect in the polarisation, with a control signal flat, not every such curve was filed as active; the % refers to the polarisation)
Description: NIH Molecular Libraries Probe Production Network [MLPCN]
NIH Chemical Genomics Center [NCGC]
The unique chemical properties of Pro allow for the adoption of two completely distinct amide bond conformations (cis and trans). Peptidyl-prolyl cis/trans isomerases (PPIases) are evolutionary conserved enzymes that catalyze cis/trans isomerization of peptidyl-prolyl peptide bonds. Distinct from all other PPIases such as cyclophilins and FK506-binding proteins (FKBPs), Pin1 binds a subset of phos.Ser/Thr-Pro-containing proteins using its protein-targeting WW domain and isomerizes only specific phos.Ser/Thr-Pro bonds, which cannot be effectively catalyzed by other known PPIases.
Pin1-catalyzed conformational regulation can control a spectrum of activities of many key regulators in diverse cellular processes such as cell growth, genotoxic and other stress responses, immune response, germ cell development, neuronal differentiation and survival. Pin1 has emerged as a novel molecular timer that modulates its multiple targets at various steps of a given cellular process to synergistically control the amplitude and duration of a cellular response or process. Importantly, Pin1 is tightly regulated by multiple levels and its deregulation has an important role in a growing number of pathological conditions, including cancer, Alzheimer's disease, aging, asthma and microbial infection, providing a potentially new therapeutic option.
The goal of this screen is to find small-molecule inhibitors of Pin1 using a fluorescence polarization competition assay. A HiFluor-488-labeled peptide binds to the active site of Pin1 and can be displaced by compounds. Compounds were screened as a concentration-titration series that ranged from 57 uM to 0.7 nM.
NCGC Assay Protocol Summary:
Pin1 (0.6 uM) was dispensed into black, solid 1536-well plates at 2 uL/well in 10 mM HEPES (pH 7.5), 10 mM NaCl, 0.01% Tween20, 1 mM DTT, and 1% glycerol. Then, 23 nL of compounds or DMSO were delivered to each well using a pin tool. […] The plates were measured on a ViewLux plate reader for fluorescence polarization signal using a 480/20 nM nm excitation filter and 540/25 nM nm S and P emission filters with a 20 second exposure. The %Activity was determined from the corrected fluorescence polarization values. […]
Concentration-response curves were fitted to the signals arising from the resulting fluorescence polarization. The concentration-effect curves were then classified based on curve quality (r2), response magnitude and degree of measured activity, and compounds were subsequently categorized based on their curve class.
Keywords: Peptidyl prolyl isomerase, Pin1, fluorescence polarization, MLSMR, MLPCN, NIH Roadmap, qHTS, NCGC

[9] = target: Phosphoglycerate kinase, glycosomal (Trypanosoma brucei brucei) (UniProt P07378); test: qHTS Validation Assay to Find Inhibitors of Phosphoglycerate Kinase (AID 504547)
In short: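 PGK activity was coupled to GAPDH (100nM final), which generates the unstable substrate 1,3-bisphosphoglycerate in-well. Reactions ran 60 minutes at room temperature in 100mM TEA pH 7.6, 5mM MgCl2, 0.01% Tween-20, then Kinase-Glo Plus luminescence was read.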

[10] = target: Thyrotropin-releasing hormone receptor (Homo sapiens) (UniProt P34981); test: qHTS for Small Molecule Agonists and Allosteric Enhancers of Human TRH Receptor: Validation Screen for Agonists (AID 493127;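 active = calcium activation more than 3 SD above the typical response in the agonist read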;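 note: intracellular calcium rise by fluo-8 fluorescence before TRH EC20 addition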); conditions: TRH receptor agonist cell assay; at 2 µM; stronger effect = higher value
In short: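 TRHR-expressing cells were plated overnight in serum-containing medium, then loaded with fluo-8 calcium dye at room temperature for 30 min–1.5 h. After a 10 s baseline, compound was pin-transferred and calcium fluorescence (ex 480/em 530) read kinetically for agonist response.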

Galactokinase (Homo sapiens), sequence (P51570 whole entry, looked up): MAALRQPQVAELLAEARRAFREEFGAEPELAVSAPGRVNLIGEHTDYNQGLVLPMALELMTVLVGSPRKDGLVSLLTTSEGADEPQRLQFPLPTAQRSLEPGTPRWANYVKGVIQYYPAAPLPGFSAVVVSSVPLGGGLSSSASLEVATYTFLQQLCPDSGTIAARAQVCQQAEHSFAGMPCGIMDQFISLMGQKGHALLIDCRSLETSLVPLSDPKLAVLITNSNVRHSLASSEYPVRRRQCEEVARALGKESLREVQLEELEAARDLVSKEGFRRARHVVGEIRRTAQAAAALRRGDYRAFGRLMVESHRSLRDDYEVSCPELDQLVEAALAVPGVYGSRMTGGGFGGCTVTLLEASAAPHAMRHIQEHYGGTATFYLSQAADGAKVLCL
Phosphoglycerate kinase, glycosomal (Trypanosoma brucei brucei), sequence (P07378 whole entry, looked up): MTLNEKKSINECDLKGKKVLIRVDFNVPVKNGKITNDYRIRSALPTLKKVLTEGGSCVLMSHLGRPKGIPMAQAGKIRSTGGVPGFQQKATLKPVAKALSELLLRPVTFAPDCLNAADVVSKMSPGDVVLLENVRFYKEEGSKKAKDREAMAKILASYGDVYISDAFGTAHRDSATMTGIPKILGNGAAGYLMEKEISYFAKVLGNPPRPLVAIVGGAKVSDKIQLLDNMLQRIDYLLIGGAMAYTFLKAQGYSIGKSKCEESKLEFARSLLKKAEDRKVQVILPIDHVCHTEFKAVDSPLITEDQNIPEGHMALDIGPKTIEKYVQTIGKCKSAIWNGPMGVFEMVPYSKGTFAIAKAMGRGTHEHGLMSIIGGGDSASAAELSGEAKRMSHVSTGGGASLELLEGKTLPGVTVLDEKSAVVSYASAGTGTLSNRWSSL
ATP-dependent 6-phosphofructokinase (Trypanosoma brucei brucei), sequence (O15648 whole entry, looked up): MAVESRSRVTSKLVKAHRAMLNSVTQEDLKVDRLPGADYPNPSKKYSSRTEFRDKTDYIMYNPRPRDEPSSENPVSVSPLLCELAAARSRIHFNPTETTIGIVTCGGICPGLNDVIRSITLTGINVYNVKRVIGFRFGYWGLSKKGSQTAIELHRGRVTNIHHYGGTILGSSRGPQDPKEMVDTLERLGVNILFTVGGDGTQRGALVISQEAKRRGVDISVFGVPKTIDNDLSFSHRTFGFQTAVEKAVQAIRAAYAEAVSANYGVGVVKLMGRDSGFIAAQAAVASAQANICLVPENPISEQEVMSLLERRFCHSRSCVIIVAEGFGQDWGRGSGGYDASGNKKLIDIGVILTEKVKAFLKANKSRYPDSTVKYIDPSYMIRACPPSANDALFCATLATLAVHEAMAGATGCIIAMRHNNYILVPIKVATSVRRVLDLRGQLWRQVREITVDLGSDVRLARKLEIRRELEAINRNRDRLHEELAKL
Peptidyl-prolyl cis-trans isomerase NIMA-interacting 1 (Homo sapiens), sequence (Q13526 whole entry, looked up): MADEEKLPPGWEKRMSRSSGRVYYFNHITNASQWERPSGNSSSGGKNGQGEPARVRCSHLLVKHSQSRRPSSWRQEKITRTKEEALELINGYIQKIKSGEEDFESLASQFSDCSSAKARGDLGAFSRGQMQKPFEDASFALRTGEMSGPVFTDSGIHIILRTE
ATPase family AAA domain-containing protein 5 (Homo sapiens), sequence (Q96QE3 whole entry, looked up, the tested form may be a part): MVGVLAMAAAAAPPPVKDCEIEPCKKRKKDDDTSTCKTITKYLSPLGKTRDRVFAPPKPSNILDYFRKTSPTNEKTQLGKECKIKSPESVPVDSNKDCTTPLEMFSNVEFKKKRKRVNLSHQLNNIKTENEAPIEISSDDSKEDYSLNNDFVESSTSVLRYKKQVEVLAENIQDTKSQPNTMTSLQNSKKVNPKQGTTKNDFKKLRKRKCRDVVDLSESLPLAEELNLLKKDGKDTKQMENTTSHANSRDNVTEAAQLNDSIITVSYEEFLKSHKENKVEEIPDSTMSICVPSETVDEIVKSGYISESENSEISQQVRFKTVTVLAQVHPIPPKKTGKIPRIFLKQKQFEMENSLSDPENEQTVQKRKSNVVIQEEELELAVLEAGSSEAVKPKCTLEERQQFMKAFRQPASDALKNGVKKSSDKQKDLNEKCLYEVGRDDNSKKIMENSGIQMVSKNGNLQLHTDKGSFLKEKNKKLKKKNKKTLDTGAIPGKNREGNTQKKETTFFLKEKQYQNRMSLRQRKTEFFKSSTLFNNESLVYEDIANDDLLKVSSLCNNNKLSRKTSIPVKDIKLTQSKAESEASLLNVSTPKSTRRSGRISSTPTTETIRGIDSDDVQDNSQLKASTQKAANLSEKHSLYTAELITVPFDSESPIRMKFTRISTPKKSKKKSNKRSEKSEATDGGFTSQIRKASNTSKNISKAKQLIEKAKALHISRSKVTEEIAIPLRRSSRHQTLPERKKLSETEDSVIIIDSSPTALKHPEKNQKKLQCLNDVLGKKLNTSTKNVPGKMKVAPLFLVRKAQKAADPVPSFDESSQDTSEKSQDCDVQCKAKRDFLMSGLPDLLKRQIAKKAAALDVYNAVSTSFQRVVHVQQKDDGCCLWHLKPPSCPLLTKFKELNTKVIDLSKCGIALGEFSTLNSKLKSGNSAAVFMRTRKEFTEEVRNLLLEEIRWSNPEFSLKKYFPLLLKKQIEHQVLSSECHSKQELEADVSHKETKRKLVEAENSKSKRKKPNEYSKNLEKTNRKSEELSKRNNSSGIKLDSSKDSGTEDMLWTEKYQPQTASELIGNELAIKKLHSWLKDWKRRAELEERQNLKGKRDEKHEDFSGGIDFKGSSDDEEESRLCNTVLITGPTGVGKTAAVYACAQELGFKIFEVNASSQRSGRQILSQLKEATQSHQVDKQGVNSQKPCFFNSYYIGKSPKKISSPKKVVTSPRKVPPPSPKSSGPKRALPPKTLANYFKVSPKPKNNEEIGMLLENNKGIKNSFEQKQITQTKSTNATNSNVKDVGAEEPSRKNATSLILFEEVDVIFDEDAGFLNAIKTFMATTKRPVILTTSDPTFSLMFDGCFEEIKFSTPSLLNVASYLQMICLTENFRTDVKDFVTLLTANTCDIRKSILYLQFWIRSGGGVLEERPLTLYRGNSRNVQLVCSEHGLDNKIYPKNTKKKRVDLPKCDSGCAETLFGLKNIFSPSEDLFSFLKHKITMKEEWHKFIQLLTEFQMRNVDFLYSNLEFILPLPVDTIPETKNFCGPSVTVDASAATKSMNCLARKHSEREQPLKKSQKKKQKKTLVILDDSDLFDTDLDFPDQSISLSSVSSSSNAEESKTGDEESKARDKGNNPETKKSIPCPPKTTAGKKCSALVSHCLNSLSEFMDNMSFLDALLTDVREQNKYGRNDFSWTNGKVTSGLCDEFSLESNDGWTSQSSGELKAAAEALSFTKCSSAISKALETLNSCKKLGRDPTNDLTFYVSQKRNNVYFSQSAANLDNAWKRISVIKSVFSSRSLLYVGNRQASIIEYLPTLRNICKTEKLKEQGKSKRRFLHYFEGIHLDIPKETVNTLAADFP
Thyrotropin-releasing hormone receptor (Homo sapiens), sequence (P34981 whole entry, looked up): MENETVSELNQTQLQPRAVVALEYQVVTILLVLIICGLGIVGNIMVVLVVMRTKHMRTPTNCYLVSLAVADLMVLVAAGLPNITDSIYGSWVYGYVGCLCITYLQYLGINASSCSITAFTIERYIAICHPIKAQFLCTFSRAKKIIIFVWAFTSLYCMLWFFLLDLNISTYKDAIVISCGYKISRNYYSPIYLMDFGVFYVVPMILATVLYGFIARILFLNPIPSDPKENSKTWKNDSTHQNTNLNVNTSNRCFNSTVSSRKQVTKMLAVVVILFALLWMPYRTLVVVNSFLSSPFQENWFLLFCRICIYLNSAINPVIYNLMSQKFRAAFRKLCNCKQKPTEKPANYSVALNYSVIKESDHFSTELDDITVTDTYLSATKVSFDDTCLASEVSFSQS

Question: With `CCS(=O)(=O)C(C)(C)S(=O)(=O)CC` as the molecule, how does the Potency [1] read?
Answer: inactive

Question: For `ClC1=C(Cl)C2(Cl)C(CBr)CC1(Cl)C2(Cl)Cl` (stereo not drawn), which Potency [1] is on record?
Answer: inactive

Question: What does the source list for `COC(=O)C1=CCCN(C)C1`?
Answer: outcome [2]: inactive; Potency [3]: inactive; outcome [4]: inactive; viability change [4]: -1.14%; outcome [5]: inactive; outcome [6]: inactive; outcome [7]: inactive; outcome [8]: inactive; outcome [9]: inactive

Question: For `COP(=O)(OC)OC=C(Cl)Cl`, which Potency [1] is on record?
Answer: inactive

Question: Which Potency [1] does the source give for `CC[n+]1c(-c2ccccc2)c2cc(N)ccc2c2ccc(N)cc21` here?
Answer: inactive

Question: For `CC(C)NCC(O)c1ccc(N)c(C#N)c1` (stereo not drawn), which Potency [1] is on record?
Answer: inactive

Question: For `C[N+]1(CCC(C(N)=O)(c2ccccc2)c2ccccc2)CCCCC1`, which Potency [1] is on record?
Answer: inactive

Question: For `C[C@]12CC[C@H]3[C@@H](CC=C4C[C@@H](O)CC[C@@]43C)[C@@H]1CC[C@@H]2O`, which Potency [1] is on record?
Answer: inactive

Question: Which Potency [1] does the source give for `CCC1(CC)C(=O)NC(=O)NC1=O` here?
Answer: inactive

Question: Which Potency [1] does the source give for `CCNc1nc(Cl)nc(NCC)n1` here?
Answer: inactive

Question: Which outcome [2] does the source give for `COc1ccc(C(=O)N2CCCC2=O)cc1` here?
Answer: inactive

Question: What about the Potency [3] of the same molecule?
Answer: inactive

Question: What about the activation [10] of the same molecule?
Answer: 0.812% (inactive)

Question: And the outcome [4]?
Answer: inactive

Question: What about the viability change [4] of the same molecule?
Answer: -4.73%

Question: What about the outcome [6] of the same molecule?
Answer: inactive

Question: What about the outcome [7] of the same molecule?
Answer: inactive

Question: And the outcome [8]?
Answer: inactive

Question: And the outcome [9]?
Answer: inactive

Question: With `O=C(NC(=O)c1c(F)cccc1F)Nc1cc(Cl)c(OC(F)(F)C(F)C(F)(F)F)cc1Cl` (stereo not drawn) as the molecule, how does the Potency [1] read?
Answer: inactive

Question: With `NC(=O)[C@@H]1CSSCCC(=O)N[C@@H](CCCCN=C(N)N)C(=O)NCC(=O)N[C@@H](CC(=O)O)C(=O)N[C@@H](Cc2c[nH]c3ccccc23)C(=O)N2CCC[C@H]2C(=O)N1` ([Mpa][hArg]GDWPC-NH2; disulfide 1-7) as the molecule, how does the Potency [1] read?
Answer: inactive

Question: With `O=C(O)c1nn(Cc2ccc(Cl)cc2Cl)c2ccccc12` as the molecule, how does the Potency [1] read?
Answer: inactive

Question: What about the outcome [2] of the same molecule?
Answer: inactive

Question: And the Potency [3]?
Answer: inactive

Question: What about the activation [10] of the same molecule?
Answer: 0.438% (inactive)

Question: And the outcome [5]?
Answer: inactive

Question: And the outcome [6]?
Answer: inactive

Question: What about the outcome [7] of the same molecule?
Answer: inactive

Question: What about the outcome [8] of the same molecule?
Answer: inactive

Question: What about the outcome [9] of the same molecule?
Answer: inactive
